Tau ThT inhib = inhibitors of human tau fibril formation, thioflavin T binding; recombinant tau K18 P301L, heparin-induced fibrillization, ThT fluorescence; actives 2.1% (n = 270,000); Potency, µM (doses to about 57.4 µM), without a hit: at the top dose activity, negative = inhibition, actives largely listed as inhibitors; active = well fitted curve in the direction sought with a large enough effect; inconclusive = small, poorly fitted or top-dose-only effect, or another doubt; inactive = no such curve, though single readings can be large; an effect the other way counts as inactive or inconclusive; note: nearly all actives have a fitted effect of over 55% in size
Target sequence (P10636 561-689 P618L limits assumed): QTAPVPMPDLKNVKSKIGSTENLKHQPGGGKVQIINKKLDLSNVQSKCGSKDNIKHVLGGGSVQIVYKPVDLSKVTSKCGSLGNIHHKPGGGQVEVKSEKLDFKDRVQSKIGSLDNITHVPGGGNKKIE
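Using a mix of unlabeled (15 uM) and Alexa 594-labeled (0.24 uM) tau K18 P301L, heparin-triggered fibrillization over 6 hr at 37 C was scored by ThT fluorescence.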
Tau fluor counter = counter-screen for tau fibril formation inhibitors; tau K18 P301L (four-repeat tau fragment) Alexa594 fluorescence, heparin fibrillization; Potency, µM (top dose mostly 57.7 µM), without a hit: top-dose activity change, negative = decrease; actives 0.93% (n = 280,000); active = well fitted curve in the direction sought with a large enough effect; inconclusive = small, poorly fitted or top-dose-only effect, or another doubt; inactive = no such curve, though single readings can be large; an effect the other way counts as inactive or inconclusive; note: nearly all actives have a fitted effect of over 55% in size
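Human K18 P301L tau (15 uM unlabeled plus 0.24 uM Alexa 594-labeled, final) in 100 mM sodium acetate pH 7 was mixed with compound and 20 uM heparin and incubated 6 hr at 37 C.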
Tau FP inhib = tau fibrillization inhibition (FP); Potency, µM (titrated, usually from 57.7 µM), for the others: at the top dose activity, negative = inhibition, usual class: inhibitors; actives 0.39% (n = 280,000); AID 1468; K18 P301L tau heparin fibrillization, Alexa594 FP, 6 h; active = well fitted curve in the direction sought with a large enough effect; inconclusive = small, poorly fitted or top-dose-only effect, or another doubt; inactive = no such curve, though single readings can be large; an effect the other way counts as inactive or inconclusive; note: nearly all actives have a fitted effect of over 55% in size
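Read-out: fluorescence polarization of Alexa 594-labeled tau (0.24 uM), 555 nm excitation, 632 nm emission. Mixtures held 15 uM unlabeled K18 P301L, compound and 20 uM heparin, pH 7 acetate buffer, incubated 6 hr at 37 C.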
JMJD2E inh = JMJD2E (human) inhibition; JMJD2E catalytic domain, FDH-coupled NADH fluorescence (FDH is formaldehyde dehydrogenase); Potency, µM (top dose mostly 57.1 µM), for the others: top-dose activity change, negative = inhibition, actives largely listed as inhibitors; actives 1.6% (n = 230,000); AID 2147;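 note: 0% = wells with enzyme and -100% = buffer wells without enzyme; nearly all actives have a fitted effect of over 50% in size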
ALDH1A1 inh = ALDH1A1 (human) enzyme inhibition; P00352; Purified ALDH1A1, NADH fluorescence, propionaldehyde substrate; Potency, µM (titrated, usually from 75.3 µM), for the others: at the highest dose activity, negative = inhibition, most hits filed as inhibitors; actives 7.3% (n = 220,000); AID 1030;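 note: plate controls were no enzyme wells and a reference inhibitor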
Target sequence (P00352 whole entry, looked up): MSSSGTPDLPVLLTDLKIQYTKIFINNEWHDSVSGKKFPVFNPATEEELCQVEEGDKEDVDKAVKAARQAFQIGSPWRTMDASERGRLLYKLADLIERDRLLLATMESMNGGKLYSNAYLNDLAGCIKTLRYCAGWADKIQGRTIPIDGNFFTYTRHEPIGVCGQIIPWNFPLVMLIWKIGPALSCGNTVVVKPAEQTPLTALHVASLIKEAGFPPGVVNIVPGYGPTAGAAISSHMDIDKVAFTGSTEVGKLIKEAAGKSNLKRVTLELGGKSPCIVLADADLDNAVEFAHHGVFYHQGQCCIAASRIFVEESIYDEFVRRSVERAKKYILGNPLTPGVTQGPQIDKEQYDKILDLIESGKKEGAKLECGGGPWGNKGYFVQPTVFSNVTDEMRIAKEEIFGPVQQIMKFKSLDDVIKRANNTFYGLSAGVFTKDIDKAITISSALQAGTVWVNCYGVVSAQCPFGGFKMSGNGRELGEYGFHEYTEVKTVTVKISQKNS
HPGD inh = inhibitors of human 15-hydroxyprostaglandin dehydrogenase (HPGD). P15428. Potency, µM, without a hit: at the highest dose activity change, negative = inhibition, actives largely listed as inhibitors. purified HPGD, NADH fluorescence kinetic, PGE2 substrate. AID 894. actives 4.3% (n = 150,000)
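NADH formation kinetics: reaction with 30 uM PGE2 and 1 mM NAD+ (final), 20 nM enzyme, Tris-HCl pH 8 with Tween 20, after 15 min compound preincubation at room temperature. Fluorescence change, last versus first of five reads.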
The depositor's hits bear a star; u = inconclusive; x = no result shown; ! = not active in a repeat; [ ] = another dose, or the depositor's remark. Most compounds without a hit are left out; they make up all but 9.9% or so of the library. Unless noted, calls come from the whole dose curve; as a rule, active = well fitted inhibition curve with a large enough effect (not every such curve was filed as active); inconclusive = small, poorly fitted or top-dose-only effect, or another doubt; inactive = no such curve, though single readings can be large or run the other way. Unless noted, % is set by controls: 0 for no effect and ±100 for the full control effect; potency is the fitted concentration of half-maximal effect.

SMILES	Tau ThT inhib	Tau fluor counter	Tau FP inhib	JMJD2E inh	ALDH1A1 inh	HPGD inh
CSc1cccc(NC(=O)C2CCN(C(=O)c3cnn(-c4ccccc4)c3-n3cccc3)CC2)c1	-6.1%	u	-15.2%	x	x	x
C=C1C(=O)O[C@H]2C[C@@H](C)[C@@H]3C=CC(=O)[C@@]3(C)C[C@H]12	17.8µM*	-9.2%	u	9.6%	x	x
CCOC(OCC)P(=O)(O)CCCN	-3.9%	-10.6%	-8.2%	1.4%	3.1%	-15.6%
Cc1nn(-c2ccccc2)c2c1C(c1ccc(F)cc1F)C(C#N)=C(N)O2 (configuration not stated)	u	-21.6%	u	-14.8%	12.6µM*	28.2µM*
CC1CC2OC2/C=C\C=C/C(=O)Cc2c(Cl)c(O)cc(O)c2C(=O)O1 (configuration not stated)	u	-17.8%	-10.4%	x	22.4µM*	17.8µM*
CCC(=O)C1=C(c2cccc([N+](=O)[O-])c2)N(C(=O)CC)n2c(nnc2C2CCCCC2)S1	u	-19.6%	-5.6%	x	x	x
COc1cc(CNC(=O)CCCC/C=C\C(C)C)ccc1O	-12.0%	-15.7%	2.1%	u	3.55µM*	-7.5%
COCC(=O)N1CCC2(CCCN(Cc3ccncc3)C2)CC1	x	x	x	x	u	-8.7%
Cc1ccc(S(=O)(=O)c2nnn3c2nc(N2CCC(C(N)=O)CC2)c2cc(Cl)ccc23)cc1C	u	u	-3.9%	x	x	x
O=C1CC(N2CCC(n3c(=O)[nH]c4ccccc43)CC2)C(=O)N1c1ccc(F)cc1 (configuration not stated)	-12.0%	-1.2%	-2.6%	5.2%	-1.8%	-1.2%
Cc1ccc(C(=O)C2CN3CCC2CC3)cc1 (configuration not stated)	-9.7%	-2.2%	-4.4%	-0.2%	28.2µM*	-9.5%
C[C@]12CC[C@@H]3[C@H](CCC4=CC(=O)CC[C@]43C)[C@]1(O)CC[C@@]2(O)C(=O)CO	x	x	x	x	7.5%[13.5 µM]	-6.7%
Cc1ccccc1-n1c(/C=C/c2ccc(N(C)C)cc2)nc2ccccc2c1=O	u	u	3.4%	x	x	x
CC[N+](=O)[O-]	x	x	x	x	5.1%	-5.4%
COc1ccc(CCNc2nc3c(c(=O)n(C)c(=O)n3C)n2Cc2ccc(F)cc2)cc1OC	-11.0%	u	15.1%	x	x	x
COc1ccc(CCNc2nccn(-c3ccc(C)c(C)c3)c2=O)cc1OC	u	-14.0%	-0.2%	x	x	x
COc1cccc(C(=O)C2CCCN(C3CCOCC3)C2)c1 (configuration not stated)	-5.3%	-6.9%	-1.2%	-16.4%	0.2%	x
COc1ccc(Nc2ncc(C(=O)N3CCC4(CC3)OCCO4)c3ccccc23)cc1	-13.1%	-20.2%	5.7%	-3.7%	-10.1%	22.4µM*
C/C(=N\Nc1ccccc1)c1c(O)[nH]c(=O)[nH]c1=O	x	5.3%	3.9%	-6.7%	x	x
CCCN(CCC)C1Cc2cc(OC)c(OC)cc2C1	2.4%	0.5%	-5.1%	-0.9%	22.4µM*!	-16.6%
CCOC(=O)[C@]1(C#N)[C@@H]2C=CC(C(C)=O)=CN2[C@@H](C(N)=O)[C@@H]1c1ccsc1	31.6µM*	-25.8%	u	1.8%	u	-24.7%
CCCN1CCCC2Cc3[nH]ncc3CC21 (configuration not stated)	-3.6%	-2.2%	5.7%	-1.9%	3.0%	-6.3%
O=C1NC(=O)N(c2ccc3c(c2)OCO3)C(=O)/C1=C/c1ccc(N2CCCC2)o1	u	-8.9%	5.4%	-1.0%	-3.1%	-10.5%
Cc1cc(C=C2C(=O)NC(=S)NC2=O)c(C)n1C1CCCC1	15.8µM*	-22.3%	-13.0%	5.8%	7.08µM*	x
COc1ccc(Cc2nccc3cc(OC)c(OC)cc23)cc1OC	u	-12.5%	-7.4%	u	-1.7%	14.1µM*!
SMILES	Tau ThT inhib	Tau fluor counter	Tau FP inhib	JMJD2E inh	ALDH1A1 inh	HPGD inh
O=C(c1ccncc1)N1CCC2(CC1)CN(Cc1ccccc1)C2	x	x	x	x	-1.1%	-3.5%
O=C1C(=O)c2ccccc2-c2ccccc21	3.16µM*	-22.4%	u	u	2.0%	-10.7%
O=C(c1ccco1)N1CCC2(CC1)CN(Cc1ccncc1)C2	x	x	x	x	12.6µM*	-4.4%
CCC1CN(C)CCC1(OC(C)=O)c1ccccc1 (configuration not stated)	0.9%	4.3%	1.5%	6.6%	-14.0%	2.3%
CC(C)n1c(/C=C\[C@@H](O)C[C@@H](O)CC(=O)O)c(-c2ccc(F)cc2)c2ccccc21	x	x	x	u	u	-12.5%
COc1ccc(CC(=O)Nc2ccc3c(C(F)(F)F)cc(=O)oc3c2)cc1OC	-2.6%	-16.1%	-9.8%	-4.8%	7.94µM*	-15.1%
O=[N+]([O-])C(Br)Br	x	x	x	x	1.41µM*	u
CSCCOC(=O)COc1ccc(/C=N/NC(=O)c2c(Cl)cnn2C)cc1	u	-12.1%	-9.4%	-6.2%	x	x
c1ccc(CCN2CCCCCC2)nc1	x	x	x	x	13.1%[13.5 µM]	-13.8%
CN1/C(=C\C=Nc2ccccc2)C(C)(C)c2ccccc21	u	u	-11.9%	u	0.7%	x
C[C@]12C/C(=C/O)C(=O)C[C@@H]1CC[C@@H]1[C@@H]2CC[C@@]2(C)[C@H]1CC[C@]2(C)O	x	x	x	x	0.0708µM*	-6.2%
CCSc1nnc([C@@H](N)Cc2c[nH]c3ccccc23)o1	-3.4%	-8.5%	-1.7%	u	u	-14.3%
FC(F)(F)c1nc2ccc(SSc3ccc4nc(C(F)(F)F)[nH]c4c3)cc2[nH]1	x	x	x	x	2.24µM*	3.98µM*
CCOC(=O)c1ccc(N2C(=O)CC(N3CCC(O)(c4ccc(Br)cc4)CC3)C2=O)cc1 (configuration not stated)	-13.6%	-7.6%	3.5%	-1.3%	1.58µM*	u
Oc1c(Cl)cccc1Cl	x	x	x	x	15.4%	-14.3%
Cc1onc(-c2c(Cl)cccc2Cl)c1C(=O)Nc1ccc2c(C(F)(F)F)cc(=O)oc2c1	-12.9%	u	u	u	x	x
COC(=O)C1C(=O)C=C(Nc2ccc(F)cc2F)CC1c1ccccc1 (configuration not stated)	-5.8%	-3.3%	0.0%	-2.2%	u	-9.3%
COc1cccc(Oc2c(C)oc3cc(OC(=O)N(C)C)ccc3c2=O)c1	-6.8%	-12.0%	6.9%	u	22.4µM*	-18.4%
Cc1cc(C)nc(N/N=C/C2=C(O)CC(c3ccccc3)CC2=O)n1 (configuration not stated)	x	10.5%	-1.6%	u	x	x
